# PubChem BioAssay (EPA / NIEHS)
# Where “and” joins values, the source holds several entries; their conditions need not be identical. Equal entries are not always repeated. Inconclusive results are not listed. Calls of active or inactive are those of the source. The calls were made as follows, unless noted: active = hit-call score of the fitted dose curve at least 0.9, where 1 is the maximum; inactive = score below 0.9.
# How the values were obtained:
# [1] = ATG_XTT_Cytotoxicity_XSP2: Cytotoxicity Assessment in the Attagene TRANS-FACTORIAL Multi-Species (XSP2) HepG2 Assay (AID 2283837; active = hit-call score of the fitted dose curve at least 0.9, where 1 is the maximum)
# How it was run: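 XTT-based cell number read-out in human HepG2 liver cells carrying transfected reporter units, measured 24 h after chemical dosing. Activity is signal loss versus DMSO baseline.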
# [2] = biological target: human Thyroid hormone Receptor alpha (TRa), THRA (gene 7067) (UniProt P10827); test: ATG_hTRa_XSP2: Attagene TRANS-FACTORIAL Multi-Species (XSP2) HepG2 Assay for human Thyroid hormone Receptor alpha (TRa) (AID 2283838; active = hit-call score of the fitted dose curve at least 0.9, where 1 is the maximum)
# How it was run: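 Reporter transcripts were read by RT-PCR with fluorescent primer extension, HpaI digestion and capillary electrophoresis. These came from HepG2 cells carrying multiplexed TRa-Gal4 TRANS constructs, harvested 24 hours after dosing. The medium also held 6-alpha-fluorotestosterone (3 nM) and norgestrel (1.5 nM), and increases were fitted against DMSO.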
# [3] = CEETOX_H295R_11DCORT_noMTC: CeeTox H295R High-throughput Steroidogenesis Assay for 11-Deoxycortisol (11DCORT), maximum tolerated concentration (MTC) filtered results only (AID 2283911); details: actives raise or lower the signal
# How it was run: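 Forskolin-primed (10 uM, 48 h) H295R adrenal cells are dosed for 48 h at 0.1% DMSO; medium 11-deoxycortisol is quantified by LC-MS/MS against a 7-point standard curve, with activity fitted in both directions versus DMSO.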
# [4] = CEETOX_H295R_OHPREG_noMTC: CeeTox H295R High-throughput Steroidogenesis Assay for OH-Pregnenolone (OHPREG), maximum tolerated concentration (MTC) filtered results only (AID 2283912); details: actives raise or lower the signal
# How it was run: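 Readout is HPLC-MS/MS quantification of 17alpha-hydroxypregnenolone released by forskolin-stimulated H295R cells over 48 h of chemical exposure, DMSO as baseline.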
# [5] = CEETOX_H295R_OHPROG_noMTC: CeeTox H295R High-throughput Steroidogenesis Assay for OH-Progesterone (OHPROG), maximum tolerated concentration (MTC) filtered results only (AID 2283914); details: actives raise or lower the signal
# How it was run: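 Analysis uses all tested concentrations, without maximum-tolerated-concentration screening by MTT. H295R cells, forskolin-primed (10 uM, 48 h), receive chemical for 48 h; hormone in medium measured by HPLC-MS/MS, with bidirectional curve fitting against DMSO.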
# human Thyroid hormone Receptor alpha (TRa), THRA (gene 7067), sequence (P10827 whole entry, looked up, the tested form may be a part): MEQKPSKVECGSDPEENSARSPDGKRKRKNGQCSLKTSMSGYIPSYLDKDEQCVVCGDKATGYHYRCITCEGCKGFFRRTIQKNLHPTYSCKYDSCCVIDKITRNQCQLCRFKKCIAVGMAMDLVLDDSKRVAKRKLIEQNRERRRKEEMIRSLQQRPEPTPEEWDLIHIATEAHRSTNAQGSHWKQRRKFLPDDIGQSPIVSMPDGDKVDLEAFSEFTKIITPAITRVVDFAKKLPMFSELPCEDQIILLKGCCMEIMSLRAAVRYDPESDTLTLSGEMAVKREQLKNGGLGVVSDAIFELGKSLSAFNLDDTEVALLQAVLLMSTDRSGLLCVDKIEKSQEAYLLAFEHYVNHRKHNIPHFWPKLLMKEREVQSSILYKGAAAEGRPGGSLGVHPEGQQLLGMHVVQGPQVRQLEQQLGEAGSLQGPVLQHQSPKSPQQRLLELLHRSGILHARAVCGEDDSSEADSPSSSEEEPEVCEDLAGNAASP
structure (smiles),measurement,setting,value
O=c1cc(-c2ccccc2)oc2cc(O)cc(O)c12,outcome,[1],inactive
same,AC50,[2],10.9 µM (active) and 7.51 µM (active)
O=C(Oc1ccccc1)c1ccc(O)cc1,outcome,[2],inactive
Cc1ccc(C(C)C)cc1O,outcome,[3],inactive
same,outcome,[4],inactive
same,AC50,[5],33 µM (active)
CC1CC(OC(=O)c2ccccc2O)CC(C)(C)C1 (centres undefined),outcome,[3],inactive
same,outcome,[4],inactive
same,outcome,[5],inactive
